Experimental data taken from PubChem BioAssay (NCI).
The panel holds about 79,000 compounds, 15% with a hit somewhere; the sample as a whole holds those more often. Rule as the data show it: active = growth inhibition above about 70%; inactive = the rest.

How the values were obtained:
[1] = NCI Yeast Anticancer Drug Screen. Data for the rad50 strain (AID 155);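 also: 0% = growth of vehicle-only cultures of the same strain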; conditions: S. cerevisiae rad50 strain growth inhibition; at 50.0 µM; hits give high values
Procedure, shortened: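 Relative growth inhibition (compound vs vehicle) was measured in yeast with a defined repair-gene alteration.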

[2] = NCI Yeast Anticancer Drug Screen. Data for the mec2-1 strain (AID 157); conditions: S. cerevisiae mec2-1 strain, at 50.0 µM, hits give high values
Procedure, shortened: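 Vehicle-treated cultures served as reference for growth inhibition of compound-exposed mec2-1 yeast.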

[3] = NCI Yeast Anticancer Drug Screen. Data for the sgs1 mgt1 strain (AID 161);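 also: 0% = growth of cultures given vehicle only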; conditions: S. cerevisiae sgs1 mgt1 strain, at 50.0 µM, hits give high values
Procedure, shortened: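 Inhibition of yeast growth, normalised to vehicle-treated controls, is reported for a strain bearing genetic alterations in DNA damage repair.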

[4] = NCI Yeast Anticancer Drug Screen. Data for the cln2 rad14 strain (AID 165);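 also: 0% = growth equal to vehicle treated cultures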; conditions: S. cerevisiae cln2 rad14 strain, at 50.0 µM, hits give high values
Procedure, shortened: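 Each compound was tested on cln2 rad14 yeast. Inhibition of growth was calculated against vehicle-exposed controls.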

[5] = NCI Yeast Anticancer Drug Screen. Data for the bub3 strain (AID 167); conditions: S. cerevisiae bub3 mutant strain, at 50.0 µM, hits give high values
Procedure, shortened: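 Screening used yeast with an engineered genetic alteration affecting cell cycle control. Compound-exposed cultures were compared with vehicle cultures, and reduced growth was taken as inhibition.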

[6] = NCI Yeast Anticancer Drug Screen. Data for the mlh1 rad18 strain (AID 175); conditions: S. cerevisiae mlh1 rad18 strain growth inhibition; at 50.0 µM; hits give high values
Procedure, shortened: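 Vehicle-treated cultures served as the reference for growth inhibition in a yeast strain carrying DNA damage repair alterations exposed to each compound.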

Measured: growth inhibition

CC(=O)C(C)CCOC1(C)OCCC1C (stereo unspecified)
inactive: [1] -7.4% | [2] 5.25% | [3] -13.1% | [4] -22.2% | [5] -36.4% | [6] 7%

CC(C)=CCC1=C(OC2OC(CO)C(O)C(O)C2O)C(=O)c2ccccc2C1=O (stereo unspecified)
inactive: [1] 15.2% | [2] 15.6% | [3] 11.2% | [4] 6.95% | [5] 6.55% | [6] 5.5%

O=C1OC(C2OC(=O)C(=O)C2C(=O)c2ccccc2Cl)C(C(=O)c2ccccc2Cl)C1=O (stereo unspecified)
inactive: [1] 58.4% | [2] 23.9% | [3] 49.5% | [4] 19.1% | [5] 7.15% | [6] 53.5%

O=C(Nc1ccccc1)c1cc2cc(N=Nc3ccc(Br)cc3)ccc2oc1=O
inactive: [1] 4.2% | [2] -4.7% | [3] -0.4% | [4] 16.1% | [5] -17.1% | [6] -13.1%

COC(=O)CC1(C(=O)OC)OC(=O)c2ccccc2N1C (stereo unspecified)
inactive: [1] 8.2% | [2] 12% | [3] 19.9% | [4] -24.6% | [5] -8.35% | [6] 12.3%

CCN(CC)COC(=O)C(C)(C)C
inactive: [1] -13.1% | [2] 10.6% | [3] -12.9% | [4] -35% | [5] -9.25% | [6] -4.2%

CCN(CC)CCCC(C)NCc1ccnc2cc(Cl)ccc12 (stereo unspecified)
inactive: [1] -3.35% | [2] -8.05% | [3] 5.95% | [4] -21.4% | [5] 1.65% | [6] 25.4%

Cc1cc(=O)c2ccccc2o1
inactive: [1] -5.15% | [2] -7.75% | [3] -1.3% | [4] -0.1% | [5] -18.9% | [6] -13.7%

COc1cc(COC(=O)Nc2ccccc2F)cc(OC)c1OC
inactive: [1] -4.9% | [2] -19.1% | [3] 7.25% | [4] 5.85% | [5] 19.6% | [6] -10%

Cc1nc2c(ccc3cc4ccccc4cc32)cc1N(CCO)CCO
inactive: [1] 28.1% | [2] -0.75% | [3] -0.15% | [4] 20.9% | [5] 16.6% | [6] 18.1%

N#Cc1c(-c2cccn(-c3ccccc3)c2=O)cc(-c2ccccc2)[nH]c1=O
inactive: [1] 1.55% | [2] -5.65% | [3] -5.7% | [4] -19.1% | [5] 0.9% | [6] 9.1%

COC(=O)c1nc(N)[nH]c(=O)c1CCCCCc1c(C(=O)OC)nc(N)[nH]c1=O
inactive: [1] -4.8% | [2] -0.15% | [3] -9.2% | [4] 6.5% | [5] -0.3% | [6] -17.6%

C/C(=N\NC(=S)NCCCCNC(=S)N/N=C(\C)c1ccccn1)c1ccccc1
inactive: [1] -4.15% | [2] 36.1% | [3] 14.7% | [4] 3.65% | [5] 38.4% | [6] 13.9%

Cc1cccc(NC(=O)c2ccc(Cl)c(Cl)c2)c1
inactive: [1] 11.3% | [2] 13.7% | [3] -0.25% | [4] -65.6% | [5] 30.4% | [6] -8.65%

CC(=O)OCC1OC2OC(C)(C)OC2C2OC(C)(C)OC12 (stereo unspecified)
inactive: [1] -13.5% | [2] 5.35% | [3] 19.2% | [4] -4.65% | [5] -7.65% | [6] -12.8%

CN(C)C1=NC(c2ccccc2)(c2ccccc2)C(=O)N1
inactive: [1] -17.4% | [2] -8.15% | [3] -3.15% | [4] -40.5% | [5] -6.35% | [6] -23.4%

CC(=O)CC(=O)Nc1ccc(Cl)cc1
inactive: [1] -2.75% | [2] -27.9% | [3] 12.2% | [4] 3.85% | [5] -5.55% | [6] 8.45%

CN1CCN(CN2C(=O)C3C4C=CC(C3C2=O)C2C(=O)N(CN3CCN(C)CC3)C(=O)C42)CC1 (stereo unspecified)
inactive: [1] 18.1% | [2] 5.95% | [3] 13.5% | [4] -0.85% | [5] 14.6% | [6] 16.9%

C/C(=N\N=C(/C)c1ccc(O)cc1O)c1ccc(O)cc1O
inactive: [1] 13.7% | [2] 12.7% | [3] -3.5% | [4] 6.15% | [5] 6.75% | [6] -3.35%

CCOC(=O)N/N=C(\C)c1ccc(OC)cc1
inactive: [1] 17.8% | [2] 21.9% | [3] 20.1% | [4] 11.3% | [5] 34.9% | [6] 19.1%

NC(Cc1ccccc1)C(=O)O (stereo unspecified)
inactive: [1] -20.7% | [2] -12.4% | [3] -33.9% | [4] -73.7% | [5] -24.9% | [6] -20.6%

O=c1sc2ncccc2n1-c1ccc([N+](=O)[O-])cn1
inactive: [1] -3.4% | [2] 10.4% | [3] 3.15% | [4] -18.4% | [5] 11.9% | [6] -6.55%

NC(=O)NNC/C(Cl)=C(\Cl)C(=O)O
inactive: [1] -1.65% | [2] -19.4% | [3] 8.7% | [4] 16.9% | [5] 5.5% | [6] 2.85%

CCCCCCC(O)CCCCCCCCCCCO (stereo unspecified)
inactive: [1] 41.5% | [2] -15.4% | [3] 1.05% | [4] -43% | [5] 10.2% | [6] 15.5%

CC(C)(C)c1cc(Nc2c([N+](=O)[O-])cc([N+](=O)[O-])cc2[N+](=O)[O-])cc(C(C)(C)C)c1O
inactive: [1] -17.7% | [2] 10.4% | [3] 2.65% | [4] 20.4% | [5] -5.4% | [6] 0.45%

O=C1C(=O)N(c2ccc(Cl)cc2Cl)C(=O)C(=O)C1c1nc2ccccc2s1
inactive: [1] 43.1% | [2] 29.7% | [3] 4% | [4] 24.2% | [5] 25.6% | [6] 29%

CC(C)CC(F)(C(N)=O)C(N)=O
inactive: [1] -4.6% | [2] -4.15% | [3] -3.4% | [4] -3.05% | [5] -5.65% | [6] -4.2%

COc1c2cccc(Cl)c2cc2c(Cl)cccc12
inactive: [1] 6.3% | [2] -6.15% | [3] 1.3% | [4] 18.8% | [5] -11.2% | [6] 12.5%

Cc1ccc2c(c1)OC(=O)CC2
inactive: [1] 10.3% | [2] -9.65% | [3] -3.25% | [4] -18.8% | [5] -4.1% | [6] -4.3%

Nc1nc(N)c2c(Cl)c(CNc3ccc(C(=O)NC(CC(=O)O)CC(=O)O)cc3)ccc2n1
inactive: [1] 19% | [2] 9.65% | [3] 22.2% | [4] -1.35% | [5] -4.05% | [6] 14.4%

CC(C)(CCN(CC(=O)O)CC(=O)O)[N+](=O)[O-]
inactive: [1] -16.1% | [2] -3.1% | [3] 3.65% | [4] -69.8% | [5] 6.05% | [6] -21.5%

COc1cccc(NC(=O)C(=O)C2C=CCS2(=O)=O)c1 (stereo unspecified)
inactive: [1] 0.4% | [2] -0.65% | [3] -31.4% | [4] -6.6% | [5] -28.3% | [6] -13%

OC1(c2ccc(-c3ccc(-c4ccc(C5(O)C(c6ccccc6)=C(c6ccccc6)C(c6ccccc6)=C5c5ccccc5)cc4)cc3)cc2)C(c2ccccc2)=C(c2ccccc2)C(c2ccccc2)=C1c1ccccc1
inactive: [1] 1.05% | [2] 4.4% | [3] 6.8% | [4] -3.9% | [5] -1.8% | [6] 2%

COc1ccc(NC(=O)CSc2nnc(Cc3ccccc3)o2)cc1
inactive: [1] -49.5% | [2] -37.4% | [3] -43.6% | [4] -21.1% | [5] -54% | [6] -57.6%

CCOC(=O)c1c(C(C)=O)cnc2c(C#N)cnn12
inactive: [1] -1.15% | [2] -1.55% | [3] -4.95% | [4] 41% | [5] 0.6% | [6] -10.9%

CC(C)Cc1cn(O)c2nc(=N)nc(N)c-2n1
inactive: [1] 4.95% | [2] -5.6% | [3] -1.7% | [4] -13.6% | [5] 5.8% | [6] 4%

O=C(Nc1cccc(Cl)c1)OC1C=CCC1 (stereo unspecified)
inactive: [1] 3.4% | [2] 1.75% | [3] 2.65% | [4] -20.1% | [5] -2.15% | [6] -15.5%

O/N=C/c1cc2c(cc1Br)OCO2
inactive: [1] -4.2% | [2] -9.9% | [3] -18.9% | [4] -9.75% | [5] -16.9% | [6] -17.6%

O=C1NCC2(CCCCCC2)O1
inactive: [1] 5.15% | [2] -0.65% | [3] 13.2% | [4] 4.95% | [5] -3.9% | [6] 6.15%

CCSc1nc(Cl)nc2c1cnn2C
inactive: [1] 7.95% | [2] -2.15% | [3] 8.05% | [4] 4.1% | [5] 24.9% | [6] 5.4%

O=C(Nc1ccc(S(=O)(=O)N2CCCCC2)cc1)Oc1ccccc1C(=O)O
inactive: [1] 26.4% | [2] -4.5% | [3] 3.15% | [4] 16.1% | [5] -1.65% | [6] 4.8%
